Compound activity as filed in PubChem BioAssay.
An excerpt weighted towards active compounds, which were near 12% of everything screened.
Sfp inh: inhibitors of Bacillus subtilis Sfp phosphopantetheinyl transferase; Q9F4F7; Biochemical Sfp PPTase activity, qHTS; Potency, µM, for inactives: largest response in the series, negative = inhibition, most hits filed as inhibitors; hit rate 3.5% among 310,000; AID 1490;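 note: the enzyme is Sfp with the accession as filed and its product quenches rhodamine fluorescence; 0% = enzyme reaction without inhibitor and -100% = no enzyme wells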
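Buffer: 50 mM Hepes-Na pH 7.6, 10 mM MgCl2, 0.01% Nonidet P-40, 0.01% BSA. Enzyme 15 nM, pre-exposed to compound 15 min; substrates then added and fluorescence change tracked over 30 min.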
L3MBTL1 block: blocks human L3MBTL1; Q9Y468; Potency, µM (top dose mostly 57.1 µM), without a hit: top-dose activity, negative = inhibition, usual class: inhibitors; hit rate 0.66% among 230,000; AlphaScreen L3MBTL1–H3K9me1 peptide binding; note: % is set by controls: 0 for no effect and ±100 for the full control effect; nearly all actives have a fitted effect of over 60% in size
Target sequence (Q9Y468 whole entry, looked up): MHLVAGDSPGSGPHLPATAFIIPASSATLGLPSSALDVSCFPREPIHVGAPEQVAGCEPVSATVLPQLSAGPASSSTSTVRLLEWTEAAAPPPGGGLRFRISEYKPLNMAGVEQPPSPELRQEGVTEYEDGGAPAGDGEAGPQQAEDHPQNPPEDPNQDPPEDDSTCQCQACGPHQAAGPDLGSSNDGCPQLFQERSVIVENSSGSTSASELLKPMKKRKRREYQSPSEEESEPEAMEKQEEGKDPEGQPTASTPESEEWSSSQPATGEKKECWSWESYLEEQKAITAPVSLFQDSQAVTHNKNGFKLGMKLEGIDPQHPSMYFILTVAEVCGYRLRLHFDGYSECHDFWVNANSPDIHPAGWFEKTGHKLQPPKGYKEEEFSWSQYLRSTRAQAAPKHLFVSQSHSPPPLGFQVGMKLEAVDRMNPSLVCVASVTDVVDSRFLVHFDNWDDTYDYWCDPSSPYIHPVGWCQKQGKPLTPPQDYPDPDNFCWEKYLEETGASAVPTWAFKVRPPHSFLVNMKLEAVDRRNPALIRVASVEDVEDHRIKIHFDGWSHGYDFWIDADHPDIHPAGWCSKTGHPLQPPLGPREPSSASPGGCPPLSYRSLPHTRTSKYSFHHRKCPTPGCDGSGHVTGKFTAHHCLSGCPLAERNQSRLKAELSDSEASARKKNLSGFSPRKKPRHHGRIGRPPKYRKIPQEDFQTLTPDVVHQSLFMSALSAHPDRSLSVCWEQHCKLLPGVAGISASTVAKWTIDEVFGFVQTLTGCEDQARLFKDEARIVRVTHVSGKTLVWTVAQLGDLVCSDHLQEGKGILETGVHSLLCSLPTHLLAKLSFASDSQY
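AlphaScreen assay: L3MBTL1 (50 nM final) was preincubated 30 min at room temperature with biotinylated H3(1-15)K9me1 peptide (75 nM final), then 30 min with library compounds; streptavidin donor and nickel chelate acceptor beads (10 ug/mL final) added, 30 min dark.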
JMJD2A Tudor inh: JMJD2A Tudor domain (human) inhibition | hit rate 4.4% among 390,000 | AlphaScreen JMJD2A-Tudor / H3K4me3 peptide binding | Potency, µM (highest dose often 114 µM), for inactives: top-dose activity change, negative = inhibition, hits mostly inhibitors | AID 504339; note: % is set by controls: 0 for no effect and ±100 for the full control effect; nearly all actives have a fitted effect of over 50% in size
G9a inh: blocks human histone lysine methyltransferase G9a. Potency, µM (doses to about 102 µM), without a hit: at the highest dose activity, negative = inhibition, most hits filed as inhibitors. hit rate 8.8% among 350,000. G9a H3K9 monomethylation, AlphaScreen, 2 h. Q96KQ7; note: % is set by controls: 0 for no effect and ±100 for the full control effect; nearly all actives have a fitted effect of over 75% in size
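Compounds were preincubated with 20 nM G9a for 15 min, after which biotinylated H3K9 peptide (500 nM) and SAM (20 uM) started a 2 h room-temperature reaction. Monomethylated product was quantified by antibody-based AlphaScreen chemiluminescence.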
BAZ2B inh: blocks human BAZ2B. Q9UIF8. AlphaScreen BAZ2B-H3K14Ac peptide displacement. Potency, µM (series often up to 114 µM), without a hit: at the highest dose activity change, negative = inhibition, usual class: inhibitors. hit rate 4.4% among 360,000. AID 504333; note: % is set by controls: 0 for no effect and ±100 for the full control effect; nearly all actives have a fitted effect of over 60% in size
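AlphaScreen displacement: compounds (up to 110uM) incubated 30 min at room temperature with a preformed 50 nM BAZ2B/50 nM biotinylated H3K14Ac peptide complex in PBS pH 7.4 with Tween-20. Donor and acceptor beads at 10 ug/mL final added, 20 min light-protected before reading.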
HP1b chromo inh: blocks HP1-beta chromodomain binding to methylated histone tails. Potency, µM (series often up to 114 µM), inactives show at the top dose activity change, negative = inhibition, usual class: inhibitors. hit rate 0.56% among 390,000. AID 540317. AlphaScreen HP1-beta / biotin-H3K9me3 peptide binding. P83916; note: nearly all actives have a fitted effect of over 70% in size
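Compound inhibition of the preformed complex between 50 nM HP1-beta and 50 nM biotinylated H3K9me3 peptide was read by AlphaScreen. Buffer was PBS pH 7.4 with 0.01% Tween-20. Incubations ran 30 min at room temperature, with 10 ug/mL donor/acceptor beads.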
The depositor's hits bear a star; u = inconclusive; x = no result shown; [ ] = dose if it differs, or a comment. Calls come from the whole dose curve; as a rule, active = well fitted curve in the direction sought with a large enough effect; inconclusive = small, poorly fitted or top-dose-only effect, or another doubt; inactive = no such curve, though single readings can be large; an effect the other way counts as inactive or inconclusive. Potency is the fitted concentration of half-maximal effect.

SMILES	Sfp inh	L3MBTL1 block	JMJD2A Tudor inh	G9a inh	BAZ2B inh	HP1b chromo inh
Cc1cc2occ(CC(=O)NCc3cccs3)c2cc1C(C)C	1%	-8%	-7%	-13%[59 µM]	3%	22%
O=C1C(C2=NC(C(=O)O)C3C(=O)N(c4ccccc4)C(=O)C23)=C(O)c2ccccc21 (stereo not given)	9%	1%	16µM*	u	-22%	2%
NS(=O)(=O)c1ccc(N=Nc2c(=O)[nH]n3c(=O)c4c([nH]c23)CCCC4)cc1	7%	-1%	-36%	x	28µM*	-31%
CN(C(=O)Cn1cc([N+](=O)[O-])ccc1=O)C1CCCCC1	x	4%	-13%	-6%[12.7 µM]	8%	9%
Brc1ccc(-c2nn3c(-c4ccco4)nnc3s2)o1	20µM*	-15%	u	14µM*	50µM*	2%
COc1ccc(CCNc2nc(C)nc3c2oc2ccccc23)cc1OC	28µM*	x	-25%	7%[12.7 µM]	-34%	19%
COC(=O)c1cccc(-n2sc3ccccc3c2=O)c1	x	-3%	14µM*	8%[0.501 µM]	6.3µM*	-28%
COc1cccc(CN2CCc3ccc(NC(=O)CCc4ccc(C)cc4)cc3C2)c1O	5%	x	-24%	40µM*	u	11%
COc1ccc(C2c3c(n(C)c4ccccc34)C(=O)N2CC(=O)Nc2ccc(Cl)cc2)cc1 (stereo not given)	x	x	-28%	-4%[59 µM]	-9%	-14%
COc1ccc(NS(=O)(=O)c2ccc(C)cc2)c([N+](=O)[O-])c1	11%	-16%	-3%[11.4 µM]	u	-33%	u
CCc1ccc(CN2CCc3nc(Nc4ccc5c(c4)OCCO5)ncc3C2)cc1	x	x	28µM*	0%[12.7 µM]	14µM*	u
CCOC(=O)c1c(NC(=O)COC(=O)c2nccnc2N)sc2c1CCC2	x	1%	-15%	1%[12.7 µM]	8%	21%
Cc1ccc2c(c1)N(C(=O)CCC(=O)NCc1ccccc1Cl)CC(C)O2 (stereo not given)	x	x	-23%	-4%[59 µM]	-16%	38%
CC(C)C[C@@H](NC(=O)C1CCC(CNC(=O)[C@H](Cc2ccccc2)NC(=O)OC(C)(C)C)CC1)C(=O)O (stereo not given in full)	1%	x	28µM*	u	2%	11%
CC(C)=NO[C@@H](C)CN1CCCc2nc(C)c(C)cc21	-2%	x	x	x	x	x
CCCCOc1ccc(C(=O)NC(=S)Nc2ccc(CN3CCOCC3)cc2)cc1	5%	9%	-14%	-5%	5%	15%
Nc1c(C(=O)c2ccccc2)sc2nsc(SCCN3CCOCC3)c12	50µM*	50%	-19%	x	-16%	54%
CCN(CC)C(=O)c1sc(NC(=O)c2cc(-c3ccc(C)s3)nc3ccccc23)c(C(=O)OC)c1C	13µM*	1%	4%	40µM*	1%	-11%
OC(COc1ccc(Br)cc1)CN1CCC(Cc2ccccc2)CC1 (stereo not given)	6%	x	-8%	79µM*	-24%	37%
O=[N+]([O-])c1ccc(CN2CCN(Cc3c[nH]c4ccccc34)CC2)cc1	u	-8%	7.9µM*	8.9µM*	22µM*	u
CCc1ccc(Nc2nnc(SCC(=O)Nc3sccc3C(N)=O)s2)cc1	-15%	-8%	-33%	11µM*	u	0%
COC(=O)c1ccc(CN2CCc3ccc(NC(=O)c4ccncc4)cc3C2)cc1	16%	x	-29%	50µM*	-38%	23%
CSCC[C@H](NS(=O)(=O)c1ccc(C(C)=O)cc1)c1nnc2ccccn12	5%	x	0%	45µM*	56µM*	46%
CCC(=O)N1CCc2cc(-c3csc(NC(=O)c4ccco4)n3)ccc21	2%	x	-11%	0%	u	28%
Cc1cc(N)ccc1N1CCCC1	14µM*	-14%	20µM*	u	45µM*	50µM*
SMILES	Sfp inh	L3MBTL1 block	JMJD2A Tudor inh	G9a inh	BAZ2B inh	HP1b chromo inh
CC(C)C(=O)Nc1ccc(C(=O)NNC(=O)CCCOc2ccc(Cl)cc2Cl)cc1	11%	-3%	-25%	-44%	-5%	6%
COc1ccc(N2CCCC2)c(NC(=O)c2ccc([N+](=O)[O-])o2)c1	0%	x	28µM*	u	14µM*	35µM*
CCN1CCc2nc(NC(=O)c3ccccc3)sc2C1	-9%	x	-16%	u	-18%	25%
CCN(CC)c1ccc(NC(=O)CSc2n[nH]c(-c3ccco3)n2)cc1	x	-31%	u	4.5µM*	40µM*	-35%
COc1ccccc1N1CCN(C(=O)c2ccc3[nH]c(C)c(C)c3c2)CC1	-4%	x	u	40µM*	u	-23%[57 µM]
COCCNC(=O)CSc1nc2scc(-c3ccccc3)c2c(=O)[nH]1	16%	x	-10%	50µM*	-23%	14%
CCc1ccc(Nc2ccc3nonc3c2[N+](=O)[O-])cc1	x	x	-15%	x	x	-4%
Clc1ccc(C2CC(c3ccco3)n3ncnc3N2)cc1Cl (stereo not given)	5%	-7%[11.4 µM]	-15%	11µM*	-31%	11%
COc1cc(/C=C2\SC(=S)N(CCC(=O)Nc3ccccc3)C2=O)cc(OC)c1OC	u	-22%	-19%[57.1 µM]	-24%	u	32%
O=C(CSc1ccc(-c2ccco2)nn1)NCc1ccccc1	22µM*	-16%	-18%	u	u	31%
S=c1[nH]nc(C2CCCCC2)n1/N=C/c1ccco1	-2%	-6%	13µM*	1.4µM*	-9%	-5%
Cc1oc(-c2cc(F)ccc2F)nc1CN(C)Cc1ccc2nccnc2c1	18%	-2%	-2%[57.1 µM]	5%	-10%	33%
CC1CCN(c2ccccc2NC(=O)c2ccc([N+](=O)[O-])o2)CC1	17%	x	-8%	21%	-12%	8%
Cc1c(NC(=O)c2ccco2)c(=O)n(-c2ccccc2)n1C	8%	4%	-8%	8%	11%	35%
Cc1ccc(C2C=C(c3ccc(F)cc3)Nc3nc(CCCO)nn32)cc1 (stereo not given)	x	x	-20%	-41%[59 µM]	-4%	42%
CCC1CCC2(CC1)NNC(=S)NN2	56µM*	x	50µM*	2µM*	u	-66%
CCc1ccc(-c2cc(C)no2)cc1S(=O)(=O)N1CCOc2ccc(C)cc21	2%	x	3%	x	2%	74%
